nsP2pro inh – CHIKV nsP2 protease inhibition, primary qHTS; FRET peptide cleavage, nsP2pro, fluorescence 1 h; hit rate 1.1% among 31,000; AID 1964107; Q8JUX6; Potency, µM (top dose mostly 24.9 µM), inactives show at the highest dose activity change, negative = inhibition, most hits filed as inhibitors; also: nearly all actives have a fitted effect of over 60% in size
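Purified recombinant nsP2pro (150 nM final) in 10 mM Tris-HCl pH 8.0 with 0.01% Tween 20 was preincubated 15 min at room temperature with compound (7 concentrations, up to 25 uM). FRET peptide 2 substrate (2.5 uM final) was then added; fluorescence was read after 1 h.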
nsP2 cell sec – inhibits CHIKV nsP2 protease in cells; shares compounds with nsP2pro inh; cell-based CHIKV nsP2 protease reporter assay; Potency, µM (top dose mostly 51.1 µM), without a hit: at the top dose activity change, negative = inhibition, hits mostly inhibitors; hit rate 10% among 450; AID 1964100; also: nearly all actives have a fitted effect of over 70% in size
Target sequence (Q8JUX6 220-798 limits assumed): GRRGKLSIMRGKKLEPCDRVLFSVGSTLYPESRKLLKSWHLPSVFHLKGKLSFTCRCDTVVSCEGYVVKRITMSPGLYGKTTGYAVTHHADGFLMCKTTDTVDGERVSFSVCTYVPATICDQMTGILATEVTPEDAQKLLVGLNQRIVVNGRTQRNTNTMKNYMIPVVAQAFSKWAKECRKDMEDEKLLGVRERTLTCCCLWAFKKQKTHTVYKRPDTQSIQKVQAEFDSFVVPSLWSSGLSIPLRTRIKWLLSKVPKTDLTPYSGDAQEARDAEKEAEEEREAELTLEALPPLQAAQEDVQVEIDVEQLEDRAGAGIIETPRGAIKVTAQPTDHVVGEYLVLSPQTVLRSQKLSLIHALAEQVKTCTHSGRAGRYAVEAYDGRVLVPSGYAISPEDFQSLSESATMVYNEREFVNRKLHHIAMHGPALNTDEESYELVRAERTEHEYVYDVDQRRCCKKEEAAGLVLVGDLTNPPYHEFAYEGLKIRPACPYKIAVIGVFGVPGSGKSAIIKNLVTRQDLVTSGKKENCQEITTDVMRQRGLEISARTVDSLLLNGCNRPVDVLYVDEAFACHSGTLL
NSP2 full ctr – full-length CHIKV NSP2 protease inhibition, selectivity | shares compounds with nsP2pro inh | Full-length CHIKV NSP2 protease enzymatic counterscreen | Potency, µM (doses to about 50.7 µM), inactives show top-dose activity change, negative = inhibition, most hits filed as inhibitors | hit rate 39% among 410 | AID 1964101; also: nearly all actives have a fitted effect of over 65% in size
Furin counter – human furin inhibition, counterscreen for nsP2pro inhibitors. shares compounds with nsP2pro inh. Recombinant human furin enzymatic counterscreen, fluorogenic substrate. Potency, µM (doses to about 50.6 µM), for the others: at the top dose activity change, negative = inhibition, most hits filed as inhibitors. hit rate 6% among 410
nsP2 NS23 pep – nsP2pro inhibition on native NS2/3 peptide substrate; shares compounds with nsP2pro inh; Purified CHIKV nsP2 protease, endogenous NS2/3 peptide cleavage; Potency, µM (highest dose often 51 µM), inactives show at the top dose activity change, negative = inhibition, usual class: inhibitors; hit rate 34% among 410; also: nearly all actives have a fitted effect of over 55% in size
Papain cs – inhibits papain in a CHIKV nsP2 protease selectivity counterscreen | Potency, µM (highest dose often 51 µM), for the others: top-dose activity change, negative = inhibition, most hits filed as inhibitors | shares compounds with nsP2pro inh | AID 1964104 | purified papain protease activity, enzymatic inhibition | hit rate 5% among 410
nsP2pro confirm – confirmation of CHIKV nsP2 protease inhibitors; shares compounds with nsP2pro inh; CHIKV nsP2 protease enzymatic activity, qHTS; Potency, µM (doses to about 25.5 µM), for inactives: top-dose activity change, negative = inhibition, actives largely listed as inhibitors; hit rate 43% among 410; AID 1964105; also: nearly all actives have a fitted effect of over 75% in size
HCV NS3 4A cs – HCV NS3/4A protease inhibition, counterscreen; shares compounds with nsP2pro inh; HCV NS3/4A protease biochemical counterscreen; Potency, µM (highest dose often 50.9 µM), actives largely listed as inhibitors; hit rate 20% among 410; also: nearly all actives have a fitted effect of over 55% in size
* = called active by the depositor; i = inactive; u = inconclusive; x = no result shown; ! = a repeat was not active; [ ] = remark or other dose. Shown is part of a subset that was picked to be rich in hits. Calls follow the shape of the full dose curve. % is scaled to controls: 0 for no effect and ±100 for the full control effect; potency is read from the fitted curve at half-maximal effect.

SMILES | nsP2pro inh | others
COC(=O)c1cc(CN2CCN(C(=N)N)CC2)cc(C(=O)N2CCN(C(=O)c3ccc(C(=N)N)cc3)CC2)c1 | u | nsP2 cell sec=-4%;NSP2 full ctr=15µM*;Furin counter=9.2µM*;nsP2 NS23 pep=u;Papain cs=u;nsP2pro confirm=u;HCV NS3 4A cs=i
CN1CCCC1CCNc1ncnc2ccc(-c3ccc4c(c3)OCO4)cc12 (stereo not drawn) | i
Cc1ccc(-c2nc3cccc(C)n3c2Nc2ccc3c(c2)OCO3)o1 | 26% | nsP2 cell sec=102%;NSP2 full ctr=-13%;Furin counter=-6%;nsP2 NS23 pep=-12%;Papain cs=-15%;nsP2pro confirm=-6%;HCV NS3 4A cs=i
Nc1nnc(-c2ccc3ccccc3c2)o1 | -8%
COc1cccc(-c2ccc(CN3CCCC3C(=O)N3CCN(c4ncccn4)CC3)cc2)c1 (stereo not drawn) | i
COC(O)(CC(C)C)C1Oc2cc(C)[nH]c(=O)c2O1 (stereo not drawn) | 8.8µM* | nsP2 cell sec=11%;NSP2 full ctr=-6%;Furin counter=-4%;nsP2 NS23 pep=1%;Papain cs=-3%;nsP2pro confirm=-23%;HCV NS3 4A cs=i
Cc1cccc(C(=O)Nc2ccc(N3CCC(N4CCCCC4)CC3)c(C(=O)O)c2)c1 | 5µM* | nsP2 cell sec=11%;NSP2 full ctr=4.6µM*;Furin counter=u;nsP2 NS23 pep=15µM*;Papain cs=-4%;nsP2pro confirm=7.1µM*;HCV NS3 4A cs=2.6µM*
COc1ccc(N2Cc3c(NCCc4ccccc4F)ncnc3N(C)CC2=O)cc1 | i
COCCCn1c(SCC(=O)NCc2ccccc2)nc2c(sc3ccccc32)c1=O | -13%
COc1cccc(C(=O)N2CC(=O)N(Cc3ccc(Cl)cc3)CC(O)C2)c1 (stereo not drawn) | -7%
COc1ccc(-c2noc(-c3ccc(N4CCCCC4C)c([N+](=O)[O-])c3)n2)cc1OC (stereo not drawn) | -14%
CC(CCc1ccc(O)cc1)NCCc1ccc(O)c(O)c1 (stereo not drawn) | -16%
COC(=O)CC(O)C1OC(c2ccccc2)C(O)C1O (stereo not drawn) | 39%
Oc1ccccc1-c1cc(-c2ccccc2F)[nH]n1 | 10%
O=C(CN1CCN(c2ccc(Cl)cc2)CC1)Nc1ccc(F)cc1F | -23%
CN(C)Cc1nnc(C2CC(NC(=O)Cc3c(F)cccc3Cl)C2)n1C (stereo not drawn) | -8%
CC(C)C[C@H](N)c1nnc(SCc2ccc(Cl)cc2Cl)o1 | u | nsP2 cell sec=31%
COc1ccccc1NC(=O)C1=C(C)Nc2ncnn2C1c1ccccc1C(=O)O (stereo not drawn) | -15%
CCOC(=O)c1[nH]c2c(c1C)C(=O)CCC2 | 0%
Nc1nc2c(s1)CCN(Cc1ccc(Cl)cc1)CC2 | 8.8µM* | nsP2 cell sec=105%;NSP2 full ctr=4%;Furin counter=7%;nsP2 NS23 pep=-17%;Papain cs=-12%;nsP2pro confirm=u;HCV NS3 4A cs=i
Cc1csc2nc(-c3cccc(NS(C)(=O)=O)c3)cn12 | -16%
C1=Cc2ccccc2C(=C2CCN(CCCCc3nn[nH]n3)CC2)c2ccccc21 | 110%
O=C(NCc1ccnc2[nH]ccc12)c1ccccc1Cl | 4.5µM* | nsP2 cell sec=24µM*;NSP2 full ctr=4.7µM*;Furin counter=-15%;nsP2 NS23 pep=19µM*;Papain cs=-10%;nsP2pro confirm=12µM*;HCV NS3 4A cs=3µM*
CCc1cccc(NC(=O)Cn2ccn3nc(-c4ccc(OC)c(OC)c4)cc3c2=O)c1 | -16%
Nc1ccccc1 | 0%
SMILES | nsP2pro inh | others
CC(C)NC(=O)N1CCC(Oc2ccccc2)C1 (stereo not drawn) | -4%
C1=C(c2cnc[nH]2)c2ccsc2CC1 | u | nsP2 cell sec=5%;NSP2 full ctr=85%;Furin counter=u;nsP2 NS23 pep=-12%;Papain cs=-1%;nsP2pro confirm=40%;HCV NS3 4A cs=i
N#Cc1cccc(CN2CC[C@H](c3nc4ccccc4o3)C2)c1 | -2%[39.2 µM]
CC1=C(C(=O)O)/C(=C\CO[C@@H]2O[C@H](CO)[C@@H](O)[C@H](O)[C@H]2O)C(OC(=O)/C=C/c2ccc(O)cc2)C1 (stereo partly drawn) | 14%[10 µM]
COc1ccc(-c2ccc3nc(-c4cccc(F)c4)oc3c2)c(OC)c1OC | u | nsP2 cell sec=u
C=C(C)[C@H]1O[C@H]2CC[C@@]3(C)[C@@](O)(CC[C@H]4[C@@H]5OC(C)(C)[C@H]6C[C@@H]7C(=C)Cc8c(Cl)cc9[nH]c(c5c9c8[C@@]76O)[C@@]43C)[C@]23O[C@@H]3[C@H]1O | 17%[10 µM]
COc1ccc(CN2CCc3ncc(C(=O)NCc4ccc5c(c4)OCO5)n3CC2)cn1 | i
CC(C)C[C@H](NC(=O)CNC(=O)OCc1ccccc1)C(=O)N[C@@H](Cc1ccccc1)C(=O)CCl | -25%
CCOC(=O)CSc1nc2ccc(NC(=O)c3ccc(Cl)cc3)cc2s1 | u | nsP2 cell sec=-7%
C[C@H](O)c1onc(-c2ccc(F)cc2)c1C(=O)N1CCCC1 | -3%[39.2 µM]
COc1ccc(CNc2ccc(S(=O)(=O)Nc3nccs3)cc2)c(O)c1 | -6%
N#Cc1c(-c2ccc(-c3ccccc3)cc2)no[n+]1[O-] | -1%
CC1(C)S[C@@H]2[C@H](NC(=O)[C@H](NC(=O)N3CCNC3=O)c3ccccc3)C(=O)N2C1C(=O)O (stereo partly drawn) | -4%
Oc1ccc(-c2nn[nH]n2)c2cccnc12 | i
COc1ccc(-c2nnc(SCC(=O)Nc3c(C)cccc3C)nc2-c2ccc(OC)cc2)cc1 | -25%
CN1CCCCCCN(C(=O)c2cnccn2)[C@H]2CCC[C@H]2C1=O | 5%
CN1CC2(CCN(C(=O)c3cccn3C)CC2)CC(c2ccccc2)C1=O (stereo not drawn) | i
NC(=O)C1CCN(c2ncc(-c3ccc4c(c3)OCO4)s2)CC1 | -5%
CC(CCc1ccccc1)NC(=O)Cn1c(=O)nc(-c2ccccc2)c2ccccc21 (stereo not drawn) | -14%
CC1=C(C(=O)O)N2C(=O)[C@@H](NC(=O)[C@H](N)c3ccc(O)cc3)[C@H]2SC1 | -23%
CC(C)(C)CNc1ncnc2ccc(-c3ccc(C(=O)O)o3)cc12 | i
Cc1cccc(N2CCN(c3ccc(C(=O)O)cc3NC(=O)c3cccc(Cl)c3)CC2C)c1 (stereo not drawn) | u | nsP2 cell sec=13%;NSP2 full ctr=0%;Furin counter=-25%;nsP2 NS23 pep=18µM*;Papain cs=u;nsP2pro confirm=8µM*;HCV NS3 4A cs=u

Bioassay records deposited in PubChem by National Center for Advancing Translational Sciences (NCATS).
